In PubChem BioAssay one finds z-score and composite z-score data, which are given here for five compounds.

Active and inactive are the calls of the source.

The nature of test [1]: optical density shifts of acrAB sulA E. coli – strain DRC41, OD650, 48 h, E. coli filamentation inducer project, primary screen (AID 1152).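 Also: E. coli MC1000 strain DRC41 lacking acrAB efflux pump and sulA.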 The following applies: higher = more signal, called active from +8 up or from −8 down.
Test [2] in a line: probe aLefty1 binding on compound microarray – biochemical, small-molecule microarray, 635/667 nm fluorescence, primary screen (AID 1153).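 Also: score merges spot fluorescence with signal-to-noise ratio from the scanned slide images.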 The following applies: higher = more signal.
Test [3] is described as follows: plasmodial surface anion channel blockers, osmotic lysis – cell-based, P. falciparum Indochina, OD700, 1 h, primary screen (AID 1154). The settings on record: P. falciparum Indochina infected RBC osmotic lysis, higher = more signal, called active from +8 up or from −8 down.
The nature of test [4]: plasmodial surface anion channel blockers, osmotic lysis – cell-based, P. falciparum Indochina, OD700, 2 h, primary screen (AID 1155).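 Also: lysis reports solute entry through the parasite surface anion channel PSAC.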 The settings on record: P. falciparum Indochina infected erythrocytes, higher = more signal, called active from +8 up or from −8 down.
The nature of test [5]: changes in parasitized red cell lysis, either direction – P. falciparum Indochina, OD700, 3 h, PSAC antagonist project, primary screen (AID 1156). The following applies: P. falciparum-infected erythrocytes, osmotic lysis, higher = more signal, called active from +8 up or from −8 down.
Test [6] in a line: plasmodial surface anion channel blockers, osmotic lysis – cell-based, P. falciparum Indochina, OD700, 18 h, primary screen (AID 1157). The settings on record: P. falciparum Indochina infected erythrocytes, osmotic lysis OD700, 18 h; higher = more signal, called active from +8 up or from −8 down.
Test [7] can be described thus: S6 kinase pathway phospho-S6 level changes – cell-based, A549, cytoblot, luminescence, serum-stimulated, primary screen (AID 1158).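 Also: serum-stimulated A549 lung adenocarcinoma cells; signal is phosphorylated S6 detected by cytoblot immunostaining with HRP secondary.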 The following applies: 5 h, higher = more signal.
Test [8] has as its target NADPH oxidase 2 (Homo sapiens) (UniProt P04839). The experiment in a line: compounds shifting NOX2 Amplex Red fluorescence – cell-based, HEK293-NOX2, PMA-stimulated, NOX inhibitor project, primary screen (AID 1159). Also: test concentration not given here. The settings on record: 45 min, higher = more signal, called active from +8 up or from −8 down.
The target of test [9] is NADPH oxidase 4 (Homo sapiens) (UniProt Q9NPH5). The experiment in a line: compounds shifting NOX4 Amplex Red fluorescence – cell-based, HEK293-NOX4, tetracycline-induced, NOX inhibitor project, primary screen (AID 1160). The following applies: HEK293-NOX4, Amplex Red H2O2 fluorescence, 45 min; higher = more signal, called active from +8 up or from −8 down.
In test [10] the target is NADPH oxidase 5 (Homo sapiens) (UniProt Q96PH1). Description: compounds shifting NOX5 Amplex Red fluorescence – cell-based, HEK293-NOX5, NOX inhibitor project, primary screen (AID 1161). The settings on record: HEK293-NOX5, ionomycin, 45 min, higher = more signal.
The nature of test [11]: compound effects on lung adenocarcinoma cell viability – A549, calcein-AM fluorescence, 48 h, basal, profiling panel (AID 1162). Also: test concentration not given here. The following applies: higher = more signal.
Test [12] is described as follows: compound effects on differentiated 3T3-L1 adipocyte viability – cell-based, 3T3-L1 adipocytes, calcein-AM fluorescence, 48 h, basal, profiling panel (AID 1163). Also: test concentration not given here. The settings on record: 3T3-L1 adipocytes viability, higher = more signal.
A short description of test [13]: compound effects on hepatocellular carcinoma cell viability – HepG2, calcein-AM fluorescence, 48 h, basal, profiling panel (AID 1164). Also: test concentration not given here. The following applies: higher = more signal.
Test [14] can be described thus: compound effects on multiple myeloma cell viability – MM1S, calcein-AM fluorescence, 48 h, basal, profiling panel (AID 1165).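 Also: viability of MM1S multiple myeloma cells under basal unstimulated conditions; test concentration not given here.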 The settings on record: higher = more signal.
Test [15] in a line: calcein-AM signal in unstimulated myeloma cells – cell-based, calcein-AM fluorescence, 48 h, PK04 Diversity Set, profiling panel (AID 1166).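 Also: cells grown under basal conditions without added stimulus; test concentration not given here.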 The following applies: RPMI8226 myeloma viability, higher = more signal.
Test [16] can be described thus: JC-1 mitochondrial signal, unstimulated HepG2 cells – cell-based, JC-1 fluorescence, 24 h, 100 nL compound, profiling panel (AID 1167). Also: test concentration not given here. The settings on record: HepG2 mitochondrial potential, higher = more signal.
A short description of test [17]: JC-1 mitochondrial signal, unstimulated adipocytes – cell-based, JC-1 fluorescence, 3T3-L1 adipocytes, 24 h, 100 nL compound, profiling panel (AID 1168). Also: test concentration not given here. The settings on record: JC-1 mitochondrial fluorescence, higher = more signal, called active from +8 up or from −8 down.
Test [18] is described as follows: JC-1 mitochondrial signal, unstimulated myeloma cells – cell-based, JC-1 fluorescence, RPMI8226, 24 h, 100 nL compound, profiling panel (AID 1169). Also: test concentration not given here. The following applies: JC-1 mitochondrial potential fluorescence, higher = more signal.
The nature of test [19]: JC-1 mitochondrial signal, unstimulated MM1S myeloma – cell-based, JC-1 fluorescence, 24 h, 100 nL compound, profiling panel (AID 1170). Also: test concentration not given here. The settings on record: MM1S mitochondrial potential, higher = more signal.
The nature of test [20]: resazurin metabolic signal in A549 cells – cell-based, resazurin fluorescence, 24 h, PK04 Diversity Set, profiling panel (AID 1171). Also: test concentration not given here. The following applies: A549 viability, higher = more signal, called active from +8 up or from −8 down. (In general: Resazurin is reduced to fluorescent resorufin, in cell work by metabolically active cells.)

Chain of NADPH oxidase 2 (Homo sapiens) (P04839 whole entry, looked up): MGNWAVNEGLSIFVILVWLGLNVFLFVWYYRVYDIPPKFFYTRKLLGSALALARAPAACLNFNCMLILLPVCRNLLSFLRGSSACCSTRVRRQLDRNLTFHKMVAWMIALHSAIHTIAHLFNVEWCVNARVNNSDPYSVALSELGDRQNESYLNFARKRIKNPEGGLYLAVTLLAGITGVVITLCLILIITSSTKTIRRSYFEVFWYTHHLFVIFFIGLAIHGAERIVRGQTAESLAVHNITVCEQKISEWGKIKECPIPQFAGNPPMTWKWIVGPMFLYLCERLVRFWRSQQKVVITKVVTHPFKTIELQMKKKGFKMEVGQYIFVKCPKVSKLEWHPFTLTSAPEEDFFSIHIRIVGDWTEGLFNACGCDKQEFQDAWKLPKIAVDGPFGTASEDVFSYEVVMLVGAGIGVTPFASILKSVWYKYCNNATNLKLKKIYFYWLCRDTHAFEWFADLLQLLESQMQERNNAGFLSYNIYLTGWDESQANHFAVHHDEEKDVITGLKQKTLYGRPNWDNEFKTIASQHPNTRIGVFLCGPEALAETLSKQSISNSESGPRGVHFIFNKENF
Chain of NADPH oxidase 4 (Homo sapiens) (Q9NPH5 whole entry, looked up): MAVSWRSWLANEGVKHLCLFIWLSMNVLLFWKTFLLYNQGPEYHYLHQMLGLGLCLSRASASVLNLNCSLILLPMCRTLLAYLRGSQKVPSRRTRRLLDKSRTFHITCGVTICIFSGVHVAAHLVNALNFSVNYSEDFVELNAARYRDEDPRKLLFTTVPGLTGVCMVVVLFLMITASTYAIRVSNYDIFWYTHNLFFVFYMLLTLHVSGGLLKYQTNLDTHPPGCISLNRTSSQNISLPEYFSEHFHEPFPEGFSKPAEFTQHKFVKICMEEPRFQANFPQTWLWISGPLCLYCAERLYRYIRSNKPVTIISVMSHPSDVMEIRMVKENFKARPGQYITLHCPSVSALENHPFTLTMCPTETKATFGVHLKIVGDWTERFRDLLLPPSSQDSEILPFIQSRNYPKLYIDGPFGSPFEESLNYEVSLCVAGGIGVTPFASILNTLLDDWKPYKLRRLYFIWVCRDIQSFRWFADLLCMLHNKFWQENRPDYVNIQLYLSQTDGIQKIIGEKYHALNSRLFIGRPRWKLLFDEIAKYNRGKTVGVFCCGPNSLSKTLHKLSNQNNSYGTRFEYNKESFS
Chain of NADPH oxidase 5 (Homo sapiens) (Q96PH1 whole entry, looked up): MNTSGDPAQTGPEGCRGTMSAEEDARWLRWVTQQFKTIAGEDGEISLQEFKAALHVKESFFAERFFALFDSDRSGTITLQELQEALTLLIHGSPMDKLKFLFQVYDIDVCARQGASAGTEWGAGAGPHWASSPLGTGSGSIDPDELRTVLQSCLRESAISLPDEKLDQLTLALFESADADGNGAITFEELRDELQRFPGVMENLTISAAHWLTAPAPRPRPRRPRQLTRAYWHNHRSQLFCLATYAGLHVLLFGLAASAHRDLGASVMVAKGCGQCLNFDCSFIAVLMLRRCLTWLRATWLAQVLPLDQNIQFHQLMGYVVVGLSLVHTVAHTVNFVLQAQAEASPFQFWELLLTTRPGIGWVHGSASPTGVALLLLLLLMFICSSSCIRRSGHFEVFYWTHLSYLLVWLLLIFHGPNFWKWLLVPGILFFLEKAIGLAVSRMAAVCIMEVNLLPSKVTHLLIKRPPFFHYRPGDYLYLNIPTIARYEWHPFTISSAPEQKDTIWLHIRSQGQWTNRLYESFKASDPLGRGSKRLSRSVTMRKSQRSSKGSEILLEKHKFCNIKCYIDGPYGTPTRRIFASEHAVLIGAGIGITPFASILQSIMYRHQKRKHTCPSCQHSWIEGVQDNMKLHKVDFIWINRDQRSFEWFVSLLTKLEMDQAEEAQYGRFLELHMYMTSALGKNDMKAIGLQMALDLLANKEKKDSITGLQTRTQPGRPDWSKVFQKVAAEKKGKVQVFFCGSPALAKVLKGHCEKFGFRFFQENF

Turning to `CN(C)C(=O)[C@]1(Cc2ccccc2)N=C(c2ccc(OCCCO)cc2)O[C@@H]1c1ccccc1CN=[N+]=[N-]`, the z-score was 0.631 (inactive) in test [1]; 27.3 (active) in test [3]; 17.5 (active) in [4]; 1.11 (inactive) in test [5]; 2.14 (inactive) in [6]; 0.0358 in test [7]. Further, the z-score in test [8] is -3.22 (inactive); in test [9], -0.846 (inactive); in test [10], -1.24; in test [11] it was 0.233; in test [12], 0.412; in [13] it was -0.0312. Further, the z-score in [14] is -0.726; in test [15] it was -1.65; in test [16], 0.501; in test [17], 0.0148 (inactive); in test [18], -1.23; in test [19], -0.507. For the same compound, in [20], the z-score was 0.553 (inactive). This compound registered a composite z-score in test [2] of 0.313.
As to `CCN(CC)c1ccc(N2CC=CC34O[C@@H]5C=CCCOC(=O)C5[C@H]3C(=O)N(C(C)CO)[C@@H]4C2=O)cc1` (stereo not given in full), the z-score in [1] was -0.627 (inactive); in test [3] it was 3.66 (inactive); in [4], 0.493 (inactive); in [5] it was 0.988 (inactive); in test [6], 0.353 (inactive); in [7] it was -0.465. Moreover, the z-score in test [8] is -0.748 (inactive); in test [9], 0.447 (inactive); in test [10], 0.772; in [11], -0.0735; in test [12], -0.456; in test [13], 0.316. Further, the z-score in test [14] is 0.241; in test [15], 0.333; in test [16], 0.408; in test [17], 0.0389 (inactive); in test [18] it was -0.487; in test [19] it was 0.0276. Moreover, the z-score in test [20] was 0.586 (inactive). For the same compound, the composite z-score in [2] was determined as 0.138.
`Cc1ccc(N2C(=O)c3ccccc3[C@](C)(C(=O)NCCCN(C)C)[C@@H]2c2ccc(CO)cc2)nc1`: the z-score was -0.666 (inactive) in [1]; 1.23 (inactive) in test [3]; 0.0681 (inactive) in test [4]; 0.386 (inactive) in test [5]; -0.135 (inactive) in test [6]; -0.0873 in test [7]. Also, the z-score in [8] was 0.627 (inactive); in test [9] it was 0.631 (inactive); in test [10], 0.199; in [11], 0.235; in test [12] it was 0.85; in test [13] it was -0.153. Moreover, the z-score in test [14] is -0.629; in test [15], -0.444; in test [16] it was -0.53; in test [17] it was -0.419 (inactive); in test [18], -0.884; in test [19], -0.29. The z-score in test [20] is 0.31 (inactive). Further, the composite z-score in test [2] was -0.0058.
On to `O=C1C2C=CC(C(O)c3cccs3)N(Nc3ccc([N+](=O)[O-])cc3)C2C(=O)N1c1ccccc1` (stereo not given), for which the z-score in [1] was -0.46 (inactive); in test [3], 8.61 (active); in test [4], 1.43 (inactive); in test [5], 1.75 (inactive); in test [6], 0.753 (inactive); in test [7] it was -0.772. The z-score was -0.437 (inactive) in [8]; -2.75 (inactive) in test [9]; -1.55 in [10]; -0.792 in test [11]; -1.01 in test [12]; 1.43 in [13]. Besides, the z-score was -0.752 in test [14]; -0.85 in test [15]; -0.841 in [16]; -0.728 (inactive) in test [17]; 0.569 in test [18]; -1.46 in [19]. Moreover, in [20], the z-score was 0.644 (inactive). Further, in test [2], the composite z-score was -0.105.
As to `CC(=O)OCC1C2CC[C@H]3C(OCc4ccc(F)cc4C(F)(F)F)OC[C@]4(C)[C@H]3C2=C(CN4C(=O)OC(C)(C)C)[C@H](C)C1COC(C)=O` (stereo not given in full), the z-score in test [1] is -2.4 (inactive); in test [3], 1.07 (inactive); in test [4], 0.678 (inactive); in test [5], 1.04 (inactive); in test [6], 0.593 (inactive); in test [7], -0.239. In addition, the z-score in [8] was -0.896 (inactive); in test [9], -2.29 (inactive); in [10], -1.51; in test [11], -0.647; in [12], -0.0623; in [13], -0.174. The z-score in test [14] is -2.29; in test [15] it was -1.93; in [16], 2.61; in test [17], -0.984 (inactive); in test [18] it was -0.606; in test [19], -1.3. In addition, the z-score in test [20] was 0.892 (inactive). The compound further gave a composite z-score in test [2] of 0.498.
